PubChem BioAssay (NCATS)
Values joined by “and” are separate entries in the source; they are usually repeats but may differ in a detail not shown here. Identical values can stand only once. Results filed as inconclusive are left out. A structure can be active in one record and inactive in another. Active and inactive are the calls of the source. Unless noted, calls follow the shape of the dose curve; as a rule, active = well fitted curve in the direction sought with a large enough effect; inconclusive = small, poorly fitted or top-dose-only effect, or another doubt; inactive = no such curve, though single readings can be large; an effect the other way counts as inactive or inconclusive.

What was measured:
[1] = target: Hexokinase-4 (Homo sapiens) + Glucokinase regulatory protein (Homo sapiens) (UniProt P35557+Q14397); experiment: qHTS assay for inhibitors of recombinant human GCK-GKRP interaction: HTRF assay (AID 743207); details: recombinant GCK-GKRP HTRF binding, 60 min, with sorbitol-6-phosphate; series mostly up to 57.5 µM;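 also: 0% = DMSO with GCK present and -100% = DMSO wells lacking GCK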
Summary of the method: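 Titration screening format: recombinant GST-GCK and FLAG-GKRP at 5 nM, S6P at 2 uM, labelled anti-tag antibodies, 60 min at RT, dual-wavelength HTRF readout.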

[2] = qHTS Assay for Identifying Gametocytocidal Compounds (AID 743244); also: potency is read from the fitted curve at half-maximal effect;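 as to max response: % is scaled to controls: 0 for no effect and ±100 for the full control effect; actives lower the fluorescent signal which means gametocytes are killed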; details: P. falciparum 3D7 stage III-V gametocytes, alamarBlue, 72 h; max response: stronger effect = lower value
Summary of the method: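 P. falciparum 3D7 stage III–V gametocytes (20,000 cells/well) were exposed to compounds for 72 h at 37 °C, 5% CO2. AlamarBlue was then added for 24 h; decreased resorufin fluorescence (Ex 525/Em 598 nm) indicated loss of viability.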

[3] = qHTS profiling for inhibitors of Plasmodium falciparum (3D7) proliferation (AID 743322; call rule not given here;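 also: infected erythrocytes exposed to compound for 72 h before lysis; 100% = DMSO vehicle wells and 0% = 0.29 µM artemisinin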); details: P. falciparum 3D7 proliferation; at 28.7 µM (top of the series) unless noted
Summary of the method: (§1)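 Parasite DNA was quantified by SYBR Green I fluorescence (ex 485, em 535 nm) after overnight lysis in saponin/Triton buffer at room temperature. Cultures at 0.3% parasitemia and 2.5% hematocrit were first exposed to compound for 72 h at 37 C; signals were normalised to artemisinin (0.29 uM) and vehicle wells.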

[4] = qHTS profiling for inhibitors of Plasmodium falciparum (DD2) proliferation (AID 743323; call rule not given here); details: lower = more inhibition; at 28.7 µM (top of the series) unless noted
Summary of the method: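 Parasite DNA quantified by SYBR Green fluorescence (ex 485, em 535 nm) after saponin/Triton lysis and overnight dark incubation. Cultures: 0.3% parasitemia, 2.5% hematocrit, 72 h, 37 C; data scaled between DMSO and 0.29 uM artemisinin.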

[5] = qHTS profiling for inhibitors of Plasmodium falciparum (HB3) proliferation (AID 743324); details: Plasmodium falciparum HB3 blood-stage proliferation; at 28.7 µM (top of the series) unless noted;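 also: 100% = DMSO vehicle wells and 0% = artemisinin-treated control wells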
Summary of the method: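 SYBR Green fluorescence (485 ex/535 em) of lysed cultures, incubated overnight at room temperature in the dark, quantifies parasite DNA. Infected erythrocytes at 0.3% parasitemia and 2.5% hematocrit were exposed 72 h; values normalized to DMSO and 0.29 uM artemisinin controls.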

[6] = qHTS profiling of the MIPE4 collection as inhibitors of Plasmodium falciparum (3D7) proliferation (AID 743344; call rule not given here;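 also: scaled between DMSO vehicle wells and 0.29 µM artemisinin as full inhibition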); details: P. falciparum 3D7 in erythrocytes, SYBR Green DNA fluorescence, 72 h; at 28.5 µM (top of the series) unless noted
Summary of the method: as §1

[7] = qHTS profiling of the MIPE4 collection as inhibitors of Plasmodium falciparum (DD2) proliferation (AID 743345; call rule not given here); details: P. falciparum Dd2 in erythrocytes, SYBR Green DNA, 72 h; at 28.5 µM (top of the series) unless noted
Summary of the method: as §1

[8] = qHTS profiling of the MIPE4 collection as inhibitors of Plasmodium falciparum (DD2) proliferation (Rep 2) (AID 743346; call rule not given here); details: P. falciparum Dd2 in erythrocytes, SYBR Green DNA, 72 h; at 28.5 µM (top of the series) unless noted
Summary of the method: as §1

[9] = qHTS profiling of the MIPE4 collection as inhibitors of Plasmodium falciparum (HB3) proliferation (AID 743347; call rule not given here;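 also: plate controls were DMSO vehicle wells for no effect and artemisinin wells for full effect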); details: P. falciparum HB3 in erythrocytes, SYBR Green DNA, 72 h; at 28.5 µM (top of the series) unless noted
Summary of the method: as §1

[10] = High-throughput drug toxicity screening in the BPDCN cell line Gen2.2 (AID 1224824; call rule not given here;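 also: cells exposed to compounds for 48 h before reading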); details: Gen2.2 BPDCN cells; at 45.8 µM (top of the series) unless noted
Summary of the method: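 Readout is ATP luminescence from Gen2.2 cells after two days of drug exposure in serum-containing medium at 37 °C. Values express percent activity, with vehicle defining full signal and 9.2 uM bortezomib defining zero.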

[11] = High-throughput drug toxicity screening in the BPDCN cell line Cal-1 (AID 1224825; call rule not given here); details: Cal-1 BPDCN cell viability, qHTS; at 45.8 µM (top of the series) unless noted
Summary of the method: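 Percent activity derived from CellTiter-Glo luminescence, scaling DMSO to 100% and 9.2 uM final bortezomib to 0%. BPDCN Cal-1 cells (500/well, RPMI plus 10% FBS) incubated with compounds 48 hours at 37C before reading.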

[12] = qHTS assay for measurement of the activity of small molecule inhibitors on Zika virus induced Caspase-3 activity in human iPSC derived neural progenitor cells (hNPCs) (AID 1224857); details: hNPCs ZIKV-induced caspase-3/7, Caspase-Glo luminescence, 6 h; series mostly up to 45.7 µM; also: nearly all actives have a fitted effect of over 65% in size; also: potency is read from the fitted curve at half-maximal effect
Summary of the method: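 hNPCs seeded 350 cells/well, cultured 16–20 h; compounds added 1 h before ZIKV (2 FFU/cell), 37 C 6 h. Caspase-Glo 3/7 luminescence after 30 min RT; % inhibition from induction scaled to uninfected (0%) and infected (100%) wells.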

[13] = qHTS assay for measurement of the activity of small molecule inhibitors on Zika virus induced Caspase-3 activity in human astrocytoma cells (AID 1224859); details: SNB-19 ZIKV-induced caspase-3/7, luminescence, 6 h; series mostly up to 45.7 µM; also: potency is read from the fitted curve at half-maximal effect
Summary of the method: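 Luminescence read-out (Caspase-Glo 3/7, 30 min RT) of caspase activity in SNB-19 cells infected 6 h with ZIKV, 2 FFU/cell, after 1 h compound pretreatment; % inhibition from induction normalised to uninfected (0%) and infected (100%) wells.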

[14] = qHTS Screen of the MIPE 4.0 Collection Against Ewings Sarcoma (RDES) (AID 1259252); details: RD-ES Ewing sarcoma viability, CellTiter-Glo, 48 h; series mostly up to 45.8 µM; also: nearly all actives have a fitted effect of over 35% in size; also: potency is read from the fitted curve at half-maximal effect
Summary of the method: (§2)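 After a 4 h attachment period in RPMI/5% FBS, cells were pin-dosed with test compounds; DMSO served as negative and 9.2 uM bortezomib (final) as positive control. Luminescent CellTiter-Glo signal at 48 h defined viability.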

[15] = qHTS Screen of the MIPE 4.0 Collection Against Ewings Sarcoma (TC71) (AID 1259253); details: TC71 Ewing sarcoma viability, CellTiter-Glo, 48 h; series mostly up to 45.8 µM; also: nearly all actives have a fitted effect of over 40% in size; also: potency is read from the fitted curve at half-maximal effect
Summary of the method: as §2

[16] = qHTS Screen of the MIPE 4.0 Collection Against Ewings Sarcoma (EW8) (AID 1259255); details: EW8 Ewing sarcoma viability, CellTiter-Glo, 48 h; series mostly up to 45.8 µM; also: nearly all actives have a fitted effect of over 35% in size; also: potency is read from the fitted curve at half-maximal effect;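 as to viability: 100% = DMSO-treated cells and 0% = medium-only wells without cells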
Summary of the method: as §2

[17] = qHTS assay for cell viability of HEK293 cells (AID 743288); details: ATP luminescence (CellTiter-Glo), 18 h; max response: stronger effect = lower value; also: % is scaled to controls: 0 for no effect and ±100 for the full control effect; nearly all actives have a fitted effect of over 50% in size
Summary of the method: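 HEK293, 18 h, 37 C, ATP luminescence. Cells at 2,000/well were allowed at least 5 h to settle before dosing; CellTiter-Glo developed 30 min at RT.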

[18] = qHTS assay for cell viability of the p53RE-bla HCT-116 cell line (AID 743292); details: p53RE-bla HCT-116 viability, ATP luminescence, 16 h; series mostly up to 95 µM; also: % is scaled to controls: 0 for no effect and ±100 for the full control effect; nearly all actives have a fitted effect of over 55% in size
Summary of the method: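 Intracellular ATP of p53RE-bla HCT-116 cells measured by luciferase luminescence following 16 h compound incubation at 37 C; DMSO-only wells served as vehicle controls.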

Sequence of Hexokinase-4 (Homo sapiens) + Glucokinase regulatory protein (Homo sapiens) (P35557 whole entry, looked up): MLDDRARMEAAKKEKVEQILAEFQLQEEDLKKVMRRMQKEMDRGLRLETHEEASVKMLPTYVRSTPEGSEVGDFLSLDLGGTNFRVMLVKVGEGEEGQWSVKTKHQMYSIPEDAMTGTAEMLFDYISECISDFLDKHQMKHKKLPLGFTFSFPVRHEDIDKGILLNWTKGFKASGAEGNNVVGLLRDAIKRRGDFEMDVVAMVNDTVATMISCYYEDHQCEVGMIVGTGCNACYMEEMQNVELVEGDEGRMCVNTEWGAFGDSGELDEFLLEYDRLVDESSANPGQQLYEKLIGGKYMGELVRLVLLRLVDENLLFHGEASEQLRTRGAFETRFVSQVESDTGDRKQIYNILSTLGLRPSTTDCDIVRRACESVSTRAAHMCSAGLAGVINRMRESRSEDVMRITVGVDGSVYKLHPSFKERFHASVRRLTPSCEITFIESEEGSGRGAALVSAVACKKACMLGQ
Sequence of Hexokinase-4 (Homo sapiens) + Glucokinase regulatory protein (Homo sapiens) (Q14397 whole entry, looked up): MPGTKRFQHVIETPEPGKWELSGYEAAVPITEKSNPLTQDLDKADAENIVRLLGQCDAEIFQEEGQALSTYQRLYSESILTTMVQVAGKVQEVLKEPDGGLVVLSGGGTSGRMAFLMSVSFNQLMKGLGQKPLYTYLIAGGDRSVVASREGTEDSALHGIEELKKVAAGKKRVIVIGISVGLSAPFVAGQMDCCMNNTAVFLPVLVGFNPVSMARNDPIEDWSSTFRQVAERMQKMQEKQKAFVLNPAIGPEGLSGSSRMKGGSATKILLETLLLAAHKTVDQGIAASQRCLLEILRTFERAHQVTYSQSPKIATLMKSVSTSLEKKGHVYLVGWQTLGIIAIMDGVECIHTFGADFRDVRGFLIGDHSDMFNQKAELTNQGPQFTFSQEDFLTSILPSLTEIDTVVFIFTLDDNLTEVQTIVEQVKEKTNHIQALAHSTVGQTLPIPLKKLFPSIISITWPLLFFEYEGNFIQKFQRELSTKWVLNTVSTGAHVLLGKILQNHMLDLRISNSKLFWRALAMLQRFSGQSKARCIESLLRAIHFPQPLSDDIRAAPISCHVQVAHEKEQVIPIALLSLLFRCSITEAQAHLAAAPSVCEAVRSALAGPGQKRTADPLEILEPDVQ

| Structure (SMILES) | outcome [1] | Potency [2] | remaining parasite growth % (stronger effect = lower value) [3] [%] | activity, percent of control [4] [%] | remaining proliferation (% of control), lower = more inhibition [5] [%] | parasite growth, % of DMSO control [6] [%] | parasite growth remaining, % of DMSO control (lower = more inhibition) [7] [%] | parasite growth, % of control (lower = inhibition) [8] [%] | growth, % of control [9] [%] | cell viability, % of control (lower = more cytotoxic) [10] [%] | viability (% of control) [11] [%] | Potency [12] | Potency [13] | Potency [14] | Potency [15] | Potency [16] | max response [2] | max response [17] | Potency [18] |
| --- | --- | --- | --- | --- | --- | --- | --- | --- | --- | --- | --- | --- | --- | --- | --- | --- | --- | --- | --- |
| Cc1cccc(-c2[nH]c(C(C)(C)C)nc2-c2ccc3nccnc3c2)n1 | inactive | 0.662 µM (active) | 54.8 | 67.1 | 27 | 23.7 | 47.6 | 34.2 | 6.8 | 391 | 15.5 | inactive | inactive | 16.6 µM (active) | 26.4 µM (active) | 23.5 µM (active) | – | – | – |
| Cc1cc(Nc2nc(N[C@@H](C)c3ncc(F)cn3)ncc2Cl)n[nH]1 | – | – | 108 | 100 | 101 | 6.82 | 8.04 | – | 10.9 | 151 | 4.1 | inactive | inactive | 6.62 µM (active) | 10.5 µM (active) | 26.4 µM (active) | 8.89% (inactive) | – | – |
| CC(C)NCC(O)COc1ccc(COCCOC(C)C)cc1 (stereo unspecified) | inactive | – | – | – | – | 78.7 | 102 | – | 102 | 123 | 113 | inactive | inactive | inactive | inactive | inactive | 24.7% (inactive) and -10.9% (inactive) and -2.93% (inactive) | – | – |
| Nc1ccc(S(=O)(=O)Nc2ccnn2-c2ccccc2)cc1 | inactive | – | – | – | – | 93.3 | 103 | 86.8 | 94.4 | 153 | 115 | inactive | inactive | inactive | inactive | inactive | 9.56% (inactive) and 18.4% (inactive) | – | – |
| Cc1ccccc1C(OCCN(C)C)c1ccccc1 (stereo unspecified) | inactive | – | – | – | – | 64.6 | 60.2 | 40.2 | 87.3 | 149 | 93 | inactive | inactive | inactive | inactive | inactive | 21.5% (inactive) and -9.62% (inactive) and 11.5% (inactive) | -14.1% (inactive) | – |
| Cc1cnc(NC(=O)C2=C(O)c3ccccc3S(=O)(=O)N2C)s1 | inactive | – | – | – | – | 39 | 86.7 | – | 78.1 | 60.9 | 96.3 | inactive | inactive | inactive | inactive | inactive | 4.3% (inactive) and 13.2% (inactive) and 16.1% (inactive) | – | – |
| Cc1[nH]c(=O)c(C#N)cc1-c1ccc2nccn2c1 | inactive | – | 105 | 98.1 | – | 50.3 | 93.1 | 113 | 68.7 | 220 | 95.5 | inactive and 7.43 µM (active) | inactive and 4.69 µM (active) | inactive | inactive | inactive | -5.81% (inactive) and 18.1% (inactive) | – | – |
| OCCn1cc(-c2cnc3nnn(Cc4ccc5ncccc5c4)c3n2)cn1 | – | 29.6 µM (active) | 81.8 | 86.8 | 64.7 | 56.6 | 94.4 | 56.8 | 47.5 | 140 | 89.8 | inactive | inactive | inactive | inactive | inactive | – | – | – |
| Cc1csc(NC(=O)c2sc3nc4c(c(C(F)(F)F)c3c2N)CCC4)n1 | – | – | 100 | 101 | 87.9 | 44.6 | 90.9 | 62.4 | 78.3 | 36.4 | 93.3 | 23.5 µM (active) | inactive | 1.48 µM (active) | 4.18 µM (active) | 13.2 µM (active) | 13.6% (inactive) | – | – |
| Clc1cccc(Cl)c1NC1=NCCN1 | inactive | – | – | – | – | 86.2 | 77.5 | 56.5 | 70.5 | 144 | 113 | inactive | inactive | inactive | inactive | inactive | 7.62% (inactive) and 5.35% (inactive) | – | – |
| NC[C@H](O)c1ccc(O)c(O)c1 | inactive | – | – | – | – | 71.5 | 97.8 | 78.3 | 82.4 | 132 | 96.3 | inactive | inactive | inactive | inactive | inactive | 20.6% (inactive) and 26.6% (inactive) | -4.13% (inactive) | inactive |
| Cc1cnc(Nc2ccc(OCCN3CCCC3)cc2)nc1Nc1cccc(S(=O)(=O)NC(C)(C)C)c1 | – | – | 1.03 | 52.4 | 1.48 | 6.36 | 25.8 | 11 | 2.63 | 112 | 72.4 | inactive | inactive | inactive | inactive | inactive | – | – | – |
| O=C1CCc2cc(OCCCCc3nnnn3C3CCCCC3)ccc2N1 | inactive | – | – | – | – | 90.8 | 99.1 | 115 | 104 | 137 | 84.4 | inactive | inactive | inactive | inactive | inactive | 16.8% (inactive) and 6.18% (inactive) | – | – |
